Experimental data as given in PubChem BioAssay (EPA / NIEHS).
The source made the active and inactive calls. How the source made its calls: active means hit-call score of the fitted dose curve at least 0.9, where 1 is the maximum; inactive means score below 0.9.

How the values were obtained:
[1] = read-out: Tumor necrosis factor receptor superfamily member 6 (Homo sapiens) (UniProt P25445); experiment: LTEA_HepaRG_FAS: Life Technologies and Expression Analysis (LTEA) Assay for Fas cell surface death receptor (FAS) using HepaRG (AID 2283447); conditions: mRNA level, 48 h; actives raise or lower the signal
Summary of the method: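 Differentiated HepaRG cells in serum-free induction medium were exposed 48 h to 8 half-log concentrations up to 100 uM in 0.5% DMSO, in duplicate. FAS mRNA was measured by qRT-PCR normalised to ACTB, GAPDH and POLR2A; bidirectional fit versus DMSO.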

[2] = read-out: Fatty acid synthase (Homo sapiens) (UniProt P49327); experiment: LTEA_HepaRG_FASN: Life Technologies and Expression Analysis (LTEA) Assay for Fatty Acid Synthase (FASN) using HepaRG (AID 2283448); conditions: mRNA level, 48 h; actives raise or lower the signal
Summary of the method: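 Differentiated human HepaRG cells were exposed for 48 h in serum-free induction medium to eight half-log concentrations up to 100 uM in 0.5% DMSO, in duplicate. FASN mRNA was quantified by TaqMan qRT-PCR, normalized to ACTB/GAPDH/POLR2A, and fitted bidirectionally against DMSO.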

[3] = read-out: Cyclin D2 (CCND2), CCND2 (gene 894); experiment: LTEA_HepaRG_CCND2: Life Technologies and Expression Analysis (LTEA) Assay for Cyclin D2 (CCND2) using HepaRG (AID 2283449); conditions: mRNA level, 48 h; actives raise or lower the signal;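 further: CCND2 transcript measured by TaqMan qRT-PCR and normalised to three housekeeping genes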
Summary of the method: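 Chemicals in 0.5% DMSO, eight half-log concentrations from 100 uM top, were applied in duplicate for 48 h to human HepaRG cells in serum-free induction medium. CCND2 mRNA by TaqMan qRT-PCR, normalised to ACTB/GAPDH/POLR2A; bidirectional fit versus DMSO.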

[4] = read-out: Cyclin D1 (CCND1), CCND1 (gene 595); experiment: LTEA_HepaRG_CCND1: Life Technologies and Expression Analysis (LTEA) Assay for Cyclin D1 (CCND1) using HepaRG (AID 2283451); conditions: mRNA level, 48 h; actives raise or lower the signal;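 on AC50: TaqMan qRT-PCR transcript level normalised to ACTB GAPDH and POLR2A housekeeping genes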
Summary of the method: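 Expression change is measured by qRT-PCR in HepaRG cells after 48 h treatment across eight concentrations topping at 100 uM, with duplicate wells and DMSO (0.5%) serving as baseline for bidirectional fitting.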

[5] = read-out: catalase (CAT), CAT (gene 847); experiment: LTEA_HepaRG_CAT: Life Technologies and Expression Analysis (LTEA) Assay for catalase (CAT) using HepaRG (AID 2283452); conditions: mRNA level, 48 h; actives raise or lower the signal;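 on AC50: TaqMan qRT-PCR signal normalized to ACTB GAPDH and POLR2A housekeeping genes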
Summary of the method: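 HepaRG cells in serum-free induction medium, 0.5% DMSO vehicle, exposed 48 h in duplicate over 8 half-log concentrations from 100 uM. CAT mRNA measured by qRT-PCR, normalized to ACTB, GAPDH, POLR2A; bidirectional fit versus DMSO.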

[6] = read-out: flavin-containing dimethylaniline monooxygenases 3 (FMO3), FMO3 (gene 2328); experiment: LTEA_HepaRG_FMO3: Life Technologies and Expression Analysis (LTEA) Assay for flavin-containing dimethylaniline monooxygenases 3 (FMO3) using HepaRG (AID 2283453); conditions: mRNA level, 48 h; actives raise or lower the signal
Summary of the method: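 HepaRG, 48 h exposure, 8-pt half-log series from 100 uM, 0.5% DMSO vehicle, duplicates; FMO3 transcript by Fluidigm TaqMan qRT-PCR, housekeeping-normalized; gain/loss fit vs DMSO.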

[7] = read-out: Cytochrome P450 (CYP1A1), CYP1A1 (gene 1543); experiment: LTEA_HepaRG_CYP1A1: Life Technologies and Expression Analysis (LTEA) Assay for Cytochrome P450 (CYP1A1) using HepaRG (AID 2283454); conditions: mRNA level, 48 h; actives raise or lower the signal
Summary of the method: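 Using HepaRG cultures with 0.5% DMSO as vehicle, eight-concentration exposures (max 100 uM) lasted 48 h. Transcript levels were measured by TaqMan qRT-PCR and normalized to ACTB, GAPDH and POLR2A.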

[8] = read-out: CFLAR gene, CFLAR (gene 8837); experiment: LTEA_HepaRG_CFLAR: Life Technologies and Expression Analysis (LTEA) Assay for CFLAR gene using HepaRG (AID 2283455); conditions: mRNA level, 48 h; actives raise or lower the signal
Summary of the method: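 Differentiated HepaRG cells in serum-free induction medium were exposed 48 h in duplicate to eight half-log concentrations up to 100 uM in 0.5% DMSO; mRNA measured by TaqMan qRT-PCR, normalized to ACTB, GAPDH, POLR2A; bidirectional fitting versus DMSO.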

[9] = read-out: Forkhead box O1 (FOXO1), FOXO1 (gene 2308); experiment: LTEA_HepaRG_FOXO1: Life Technologies and Expression Analysis (LTEA) Assay for Forkhead box O1 (FOXO1) using HepaRG (AID 2283456); conditions: mRNA level, 48 h; actives raise or lower the signal
Summary of the method: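 Differentiated HepaRG cells, in serum-free induction medium with 0.5% DMSO, exposed 48 h in duplicate to 8-point half-log series from 100 uM. FOXO1 mRNA measured by TaqMan qRT-PCR, normalized to ACTB, GAPDH, POLR2A; bidirectional fit versus DMSO.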

[10] = read-out: growth arrest and DNA damage 45 (GADD45A), GADD45A (gene 1647); experiment: LTEA_HepaRG_GADD45A: Life Technologies and Expression Analysis (LTEA) Assay for growth arrest and DNA damage 45 (GADD45A) using HepaRG (AID 2283458); conditions: mRNA level, 48 h; actives raise or lower the signal
Summary of the method: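 Differentiated HepaRG cells were exposed in duplicate for 48 h in serum-free induction medium to 8-point half-log concentrations up to 100 uM in 0.5% DMSO. GADD45A mRNA was measured by TaqMan qRT-PCR, normalized to ACTB, GAPDH and POLR2A, with bidirectional fitting versus DMSO.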

[11] = read-out: Forkhead box O3 (FOXO3), FOXO3 (gene 2309); experiment: LTEA_HepaRG_FOXO3: Life Technologies and Expression Analysis (LTEA) Assay for Forkhead box O3 (FOXO3) using HepaRG (AID 2283459); conditions: mRNA level, 48 h; actives raise or lower the signal
Summary of the method: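 Differentiated human HepaRG cells, 48 h post-plating, exposed in duplicate for 48 h in serum-free induction medium; 8-point half-log series from 100 uM in 0.5% DMSO. FOXO3 mRNA by TaqMan qRT-PCR, normalized to ACTB/GAPDH/POLR2A; bidirectional fit versus DMSO.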

[12] = read-out: ABC Transporter (ABCB1), ABCB1 (gene 5243); experiment: LTEA_HepaRG_ABCB1: Life Technologies and Expression Analysis (LTEA) Assay for ABC Transporter (ABCB1) using HepaRG (AID 2283460); conditions: mRNA level, 48 h; actives raise or lower the signal
Summary of the method: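 HepaRG cells exposed in duplicate for 48 h in serum-free induction medium to eight half-log concentrations up to 100 uM in 0.5% DMSO. ABCB1 mRNA quantified by qRT-PCR, normalised to ACTB, GAPDH and POLR2A; fitted bidirectionally versus DMSO.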

[13] = read-out: growth arrest and DNA damage 45 (GADD45B), GADD45B (gene 4616); experiment: LTEA_HepaRG_GADD45B: Life Technologies and Expression Analysis (LTEA) Assay for growth arrest and DNA damage 45 (GADD45B) using HepaRG (AID 2283461); conditions: mRNA level, 48 h; actives raise or lower the signal
Summary of the method: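 Human HepaRG monolayers receive chemicals for 48 h at eight half-log concentrations, highest 100 uM, in 0.5% DMSO. Expression is measured by TaqMan qRT-PCR and normalized to ACTB, GAPDH and POLR2A.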

[14] = read-out: ABC Transporter (ABCC3), ABCC3 (gene 8714); experiment: LTEA_HepaRG_ABCC3: Life Technologies and Expression Analysis (LTEA) Assay for ABC Transporter (ABCC3) using HepaRG (AID 2283462); conditions: mRNA level, 48 h; actives raise or lower the signal
Summary of the method: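 Transcriptional change of ABCC3 in HepaRG after 48 h treatment, determined by qRT-PCR normalized to endogenous controls. Concentrations spanned eight half-log steps to 100 uM in 0.5% DMSO.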

[15] = read-out: ABC Transporter (ABCB11), ABCB11 (gene 8647); experiment: LTEA_HepaRG_ABCB11: Life Technologies and Expression Analysis (LTEA) Assay for ABC Transporter (ABCB11) using HepaRG (AID 2283463); conditions: mRNA level, 48 h; actives raise or lower the signal
Summary of the method: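 Differentiated human HepaRG cells in serum-free induction medium, dosed in duplicate for 48 h. Eight-point half-log series from 100 uM in 0.5% DMSO; ABCB11 mRNA by qRT-PCR, normalized to ACTB, GAPDH, POLR2A, fitted bidirectionally versus DMSO.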

[16] = read-out: ABC Transporter (ABCC2), ABCC2 (gene 1244); experiment: LTEA_HepaRG_ABCC2: Life Technologies and Expression Analysis (LTEA) Assay for ABC Transporter (ABCC2) using HepaRG (AID 2283464); conditions: mRNA level, 48 h; actives raise or lower the signal
Summary of the method: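 After plating and 48 h culture, HepaRG medium is replaced with serum-free induction medium and chemicals are added (8 concentrations, max 100 uM, 0.5% DMSO) for 48 h. Total RNA then undergoes qRT-PCR for ABCC2 with housekeeping normalization.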

[17] = read-out: Broad substrate specificity ATP-binding cassette transporter ABCG2 (Homo sapiens) (UniProt Q9UNQ0); experiment: LTEA_HepaRG_ABCG2: Life Technologies and Expression Analysis (LTEA) Assay for ABC Transporter (ABCG2) using HepaRG (AID 2283465); conditions: mRNA level, 48 h; actives raise or lower the signal
Summary of the method: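 Differentiated HepaRG cells were exposed for 48 h in serum-free induction medium to 8 half-log concentrations, top 100 uM, in 0.5% DMSO. ABCG2 mRNA was measured by qRT-PCR, normalized to ACTB, GAPDH and POLR2A, with bidirectional fitting versus DMSO.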

[18] = read-out: Cyclin Dependent Kinase Inhibitor 1A (CDKN1A), CDKN1A (gene 1026); experiment: LTEA_HepaRG_CDKN1A: Life Technologies and Expression Analysis (LTEA) Assay for Cyclin Dependent Kinase Inhibitor 1A (CDKN1A) using HepaRG (AID 2283450); conditions: mRNA level, 48 h; actives raise or lower the signal
Summary of the method: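 Gain or loss of CDKN1A transcript is scored by bidirectional fitting against 0.5% DMSO vehicle. Human HepaRG cultures receive chemicals for 48 h across an 8-point series peaking at 100 uM; expression comes from qRT-PCR.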

[19] = CEETOX_H295R_PROG: CeeTox H295R High-throughput Steroidogenesis Assay for Progesterone (PROG) (AID 2283442); conditions: actives raise or lower the signal
Summary of the method: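 Measured analyte is progesterone secreted by H295R cells at 48 h of chemical treatment, following 10 uM forskolin priming. Quantitation used HPLC-MS/MS against a 7-point standard curve; cytotoxicity was checked by MTT absorbance.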

Measured: AC50

Chain of Broad substrate specificity ATP-binding cassette transporter ABCG2 (Homo sapiens) (Q9UNQ0 whole entry, looked up): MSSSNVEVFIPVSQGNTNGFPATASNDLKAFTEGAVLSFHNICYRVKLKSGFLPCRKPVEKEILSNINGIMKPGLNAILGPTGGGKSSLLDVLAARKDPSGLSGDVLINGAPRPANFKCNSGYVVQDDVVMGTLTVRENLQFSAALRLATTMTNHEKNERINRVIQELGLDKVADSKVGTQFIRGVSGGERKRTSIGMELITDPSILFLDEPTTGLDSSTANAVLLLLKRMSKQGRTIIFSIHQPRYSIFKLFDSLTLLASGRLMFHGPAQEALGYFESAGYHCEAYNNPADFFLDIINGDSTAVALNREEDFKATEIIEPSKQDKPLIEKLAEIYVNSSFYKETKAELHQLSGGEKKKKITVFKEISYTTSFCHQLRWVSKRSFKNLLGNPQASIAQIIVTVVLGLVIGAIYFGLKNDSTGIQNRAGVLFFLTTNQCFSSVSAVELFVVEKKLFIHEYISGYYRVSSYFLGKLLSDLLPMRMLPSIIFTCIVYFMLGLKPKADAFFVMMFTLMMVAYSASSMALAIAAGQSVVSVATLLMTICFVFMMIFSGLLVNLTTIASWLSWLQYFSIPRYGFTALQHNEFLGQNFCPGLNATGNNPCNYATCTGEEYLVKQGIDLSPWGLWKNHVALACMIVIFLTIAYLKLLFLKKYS
Chain of Fatty acid synthase (Homo sapiens) (P49327 whole entry, looked up): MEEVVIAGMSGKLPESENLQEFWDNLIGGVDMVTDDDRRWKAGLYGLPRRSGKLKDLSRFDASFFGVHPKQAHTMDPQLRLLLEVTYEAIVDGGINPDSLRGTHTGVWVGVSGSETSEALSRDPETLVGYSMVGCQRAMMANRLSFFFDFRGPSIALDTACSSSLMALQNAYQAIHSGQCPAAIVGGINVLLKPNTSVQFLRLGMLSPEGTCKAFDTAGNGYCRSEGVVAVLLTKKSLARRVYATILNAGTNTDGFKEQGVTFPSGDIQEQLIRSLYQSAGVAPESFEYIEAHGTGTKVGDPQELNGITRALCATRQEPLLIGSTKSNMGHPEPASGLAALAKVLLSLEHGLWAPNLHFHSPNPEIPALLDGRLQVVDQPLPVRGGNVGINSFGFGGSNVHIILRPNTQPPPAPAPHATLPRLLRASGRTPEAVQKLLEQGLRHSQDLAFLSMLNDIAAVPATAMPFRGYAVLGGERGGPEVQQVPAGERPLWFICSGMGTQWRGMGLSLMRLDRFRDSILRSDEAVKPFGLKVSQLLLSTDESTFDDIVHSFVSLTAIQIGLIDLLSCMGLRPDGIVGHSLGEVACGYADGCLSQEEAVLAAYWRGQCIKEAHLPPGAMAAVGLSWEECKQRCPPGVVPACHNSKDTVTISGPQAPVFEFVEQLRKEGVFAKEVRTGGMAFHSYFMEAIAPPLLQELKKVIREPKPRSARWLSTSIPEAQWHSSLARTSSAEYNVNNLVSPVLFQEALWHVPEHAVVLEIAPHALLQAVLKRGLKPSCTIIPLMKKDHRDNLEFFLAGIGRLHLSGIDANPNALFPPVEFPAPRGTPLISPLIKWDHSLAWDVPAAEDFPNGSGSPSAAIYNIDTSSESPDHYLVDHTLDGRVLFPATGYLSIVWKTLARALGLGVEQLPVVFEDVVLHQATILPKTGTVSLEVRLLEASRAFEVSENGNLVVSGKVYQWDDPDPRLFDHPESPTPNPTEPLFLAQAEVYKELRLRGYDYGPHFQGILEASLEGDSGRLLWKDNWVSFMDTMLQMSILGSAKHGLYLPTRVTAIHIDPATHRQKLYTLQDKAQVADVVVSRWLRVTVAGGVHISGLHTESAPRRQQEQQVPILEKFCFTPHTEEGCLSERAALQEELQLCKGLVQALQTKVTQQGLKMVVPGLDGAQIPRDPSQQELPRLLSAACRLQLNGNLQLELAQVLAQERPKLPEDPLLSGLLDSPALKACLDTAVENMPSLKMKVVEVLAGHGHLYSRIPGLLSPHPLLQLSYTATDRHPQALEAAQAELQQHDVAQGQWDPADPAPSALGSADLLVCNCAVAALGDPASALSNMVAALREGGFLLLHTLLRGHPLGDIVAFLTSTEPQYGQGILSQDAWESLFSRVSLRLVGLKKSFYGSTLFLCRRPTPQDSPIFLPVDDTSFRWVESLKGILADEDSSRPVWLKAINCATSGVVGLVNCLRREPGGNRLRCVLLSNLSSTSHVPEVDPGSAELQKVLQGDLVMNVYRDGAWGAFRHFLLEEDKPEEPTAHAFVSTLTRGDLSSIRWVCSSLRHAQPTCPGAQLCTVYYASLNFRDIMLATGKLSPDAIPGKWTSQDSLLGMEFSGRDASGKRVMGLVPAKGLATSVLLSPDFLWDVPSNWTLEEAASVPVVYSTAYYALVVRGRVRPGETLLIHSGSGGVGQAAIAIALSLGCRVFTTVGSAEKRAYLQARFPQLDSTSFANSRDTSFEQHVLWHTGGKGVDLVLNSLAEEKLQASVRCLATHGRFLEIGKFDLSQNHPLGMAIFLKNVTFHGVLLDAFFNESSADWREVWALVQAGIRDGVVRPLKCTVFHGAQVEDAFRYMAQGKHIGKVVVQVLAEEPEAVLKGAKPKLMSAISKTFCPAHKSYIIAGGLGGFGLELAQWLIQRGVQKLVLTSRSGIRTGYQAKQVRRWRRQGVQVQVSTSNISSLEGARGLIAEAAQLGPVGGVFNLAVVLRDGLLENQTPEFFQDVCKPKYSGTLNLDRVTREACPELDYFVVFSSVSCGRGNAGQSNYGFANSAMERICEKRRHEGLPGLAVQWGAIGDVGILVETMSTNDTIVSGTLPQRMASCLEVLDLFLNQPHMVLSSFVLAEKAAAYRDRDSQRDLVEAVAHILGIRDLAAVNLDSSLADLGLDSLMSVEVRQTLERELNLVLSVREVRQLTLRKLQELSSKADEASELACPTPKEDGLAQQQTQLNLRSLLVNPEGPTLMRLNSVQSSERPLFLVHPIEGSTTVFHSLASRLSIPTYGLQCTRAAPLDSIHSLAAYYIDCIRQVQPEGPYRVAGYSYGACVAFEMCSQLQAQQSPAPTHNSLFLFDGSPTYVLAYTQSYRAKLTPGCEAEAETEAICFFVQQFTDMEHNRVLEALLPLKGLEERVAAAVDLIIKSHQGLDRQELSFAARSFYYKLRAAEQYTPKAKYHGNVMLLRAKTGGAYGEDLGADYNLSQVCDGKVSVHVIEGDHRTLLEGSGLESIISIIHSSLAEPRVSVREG

CCCCOC(=O)c1ccccc1C(=O)OCc1ccccc1
active: [7] 15.1 µM
not listed: [18] | [19]
inactive: all other assays above

CO[C@@H]1[C@H](OC(=O)NC(=O)CCl)CC[C@]2(CO2)[C@H]1[C@@]1(C)O[C@@H]1CC=C(C)C
active: [7] 16 µM | [15] 0.286 µM
not listed: [19]
inactive: all other assays above

CCOC(=O)[C@]1(c2ccccc2)Oc2ccccc2[C@@H]1N
inactive: [19] | [3] | [8] | [11] | [12] | [14]
active: [2] 41.6 µM | [18] 78.3 µM | [4] 77.5 µM | [5] 88.2 µM | [6] 78.6 µM | [7] 13 µM | [9] 83.3 µM | [10] 76.2 µM | [13] 76.8 µM | [15] 78.7 µM | [16] 82.2 µM | [17] 50 µM

CN(C)c1ccccc1
active: [7] 63.3 µM
not listed: [19]
inactive: all other assays above

O=C1CCCO1
active: [1] 50 µM | [10] 50 µM | [12] 9.92 µM
not listed: [19]
inactive: all other assays above

Clc1ccc(C(c2ccc(Cl)cc2)C(Cl)Cl)cc1
active: [2] 73.7 µM | [7] 29.5 µM | [12] 31.6 µM | [15] 81.8 µM | [16] 19.3 µM
not listed: [19]
inactive: all other assays above

CCCCCCCCOC(=O)c1ccc(C(=O)OCCCCCCCC)c(C(=O)OCCCCCCCC)c1
active: [7] 50.5 µM
not listed: [19]
inactive: all other assays above

CC(C)COC(=O)c1ccccc1C(=O)OCC(C)C
active: [7] 59.1 µM
not listed: [19]
inactive: all other assays above

O=C(N[C@H](c1ccccc1)[C@@H]1CN2CCC1CC2)c1c(Cl)ccc(C(F)(F)F)c1Cl
active: [2] 76.8 µM | [4] 74.2 µM | [5] 68.5 µM | [6] 65.9 µM | [7] 11 µM | [8] 82.4 µM | [9] 74.5 µM | [10] 46.2 µM | [12] 13.5 µM | [13] 46.2 µM | [14] 36.3 µM | [16] 71.8 µM
inactive: [1] | [3] | [18] | [11] | [15] | [17]

CCN(CC)N=O
active: [7] 76.5 µM
not listed: [19]
inactive: all other assays above

OCCCl
not listed: [19]
inactive: all other assays above

C1=Cc2cccc3cccc1c23
active: [7] 20.9 µM
not listed: [15] | [19]
inactive: all other assays above

ClC1=C(Cl)C2(Cl)C3C(Cl)C=CC3C1(Cl)C2(Cl)Cl (stereo unspecified)
active: [4] 18.4 µM | [7] 18.3 µM | [12] 1.45 µM | [15] 41.6 µM | [16] 11.4 µM | [17] 8.6 µM
not listed: [18] | [19]
inactive: all other assays above
